From PubChem BioAssay

What follows are compounds tested against Calmodulin-1 (Homo sapiens) (UniProt P0DP23) (assay: CALM1 binders on microarrays, EGTA buffer, profiling panel, biochemical, small-molecule microarray, Cy5-labelled CALM1 (AID 1111;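 further: labelled calmodulin applied in Tris saline Tween buffer holding calcium plus EGTA and DTT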)). Conditions: Cy5-CALM1 binding fluorescence, higher = more signal.

| Compound | composite z-score |
| --- | --- |
| [N-]=[N+]=Nc1ccccc1C[C@]1(C(=O)NCCN2CCOCC2)N=C(c2ccc(OCCCO)cc2)O[C@H]1c1ccccc1 | 0.169 |
| CCOC(=O)C[C@H]1[C@H](OC(=O)c2ccc(-c3ccccc3)cc2)[C@@H](NC(=O)c2ccc3ccccc3c2)c2cc(OCCCO)ccc2N1C(=O)Cc1ccc(OC)cc1 | 0.868 |
| CC(C)(C)OC(=O)CC[C@@]1(C(=O)O)N=C(c2ccc(OCCCO)cc2)O[C@@H]1c1ccccc1N=[N+]=[N-] | 1.64 |
| O=C1C[C@]2(c3ccc([N+](=O)[O-])cc3)C(=O)N(CC(F)(F)F)c3cc(CO)ccc3[C@H]2N1CC12CC3CC(CC(C3)C1)C2 | -0.28 |
| O=C1OCCC=C[C@H]2OC34C=CCN(c5ccc6ccccc6c5)C(=O)[C@H]3N(CCCCCO)C(=O)[C@@H]4C12 (stereo not given in full) | -0.491 |
| Cc1cc(C)c(C(O)C2C=CC3C(=O)N(c4ccccc4)C(=O)C3N2Nc2ccc(C#N)cc2)c(C)c1 (stereo not given) | 2.56 |
| C=C[C@@H](COC(C)=O)N(Cc1ccccc1[N+](=O)[O-])S(=O)(=O)c1ccc(Br)cc1 | 0.198 |
| COCCOC(=O)N1C(=O)[C@@]2(c3cc(C#Cc4ccc(OC)cc4)ccc31)[C@H](C(=O)N1CCN(c3ncccn3)CC1)[C@H]1C(=O)O[C@H](c3ccccc3)[C@H](c3ccccc3)N1[C@@H]2c1ccc(O)cc1 | 0.958 |
| CCOC(=O)C[C@H]1[C@H](OC(=O)c2ccc(-c3ccccc3)cc2)[C@@H](NC(=O)c2ccc(-c3ccccc3)cc2)c2cc(OCCCO)ccc2N1C(=O)Cc1ccc(OC)cc1 | 0.382 |
| COC(=O)[C@@]1(Cc2ccccc2)[C@H]2c3cc(C(=O)N4CCCC4)n(C)c3C[C@H]2CN1C(=O)c1ccccc1 | 2.57 |
